Experimental data published in PubChem BioAssay AID720706 (Broad Institute, 2013).
“And” between values parts separate entries of the source, which are not always exact repeats. Identical values can stand only once. The whole screen tested about 350,000 compounds, of which about 5,500 (1.6%) were called active.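 The calls were made as follows: active = significant combined selectivity score with lowered wild-type GFP, culture density cut under 30%, mutant RFP and density less affected; inactive = any of these conditions unmet.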 The sample as a whole holds a higher share of actives than the screen did.

test: reduced GFP signal of wild-type E. coli, primary screen, bacterial rRNA inhibitor project, GFP/RFP fluorescence, OD600, single point (AID 720706); details: E. coli WT GFP vs humanized-ribosome RFP mutants, 24 h; GFP signal change (wild-type ribosome): stronger effect = lower value, concentration not given here unless noted; OD600 change: measured here: OD600 growth unless noted; RFP signal change: measured here: RFP humanized mutant strains, concentration not given here unless noted

Structure (SMILES) | GFP signal change (wild-type ribosome) | OD600 change | RFP signal change
CCN(CC)c1ccc([N+](=O)[O-])c2cccnc12 | -44.1% (inactive) | -57.8% | -2.59%
CN(c1ccccc1)c1ccc([N+](=O)[O-])c2nonc12 | -8.38% (active) | -3.73% | -4.23%
Brc1ccc2c(c1)CNCc1cnnn1-2 | 21.4% [stronger effect = lower value, DMSO median 0, no signal -100] (inactive) | 6.17% [measured here: OD600 growth, DMSO median 0, no signal -100] | 0.786% [measured here: RFP humanized mutant strains, DMSO median 0, no signal -100, concentration not given here]
O=S(=O)(c1ccccc1)N1CCC2CCNC2C1 (stereo not given) | 32.8% [stronger effect = lower value, DMSO median 0, no signal -100] (inactive) | 20.2% [measured here: OD600 growth, DMSO median 0, no signal -100] | 4.31% [measured here: RFP humanized mutant strains, DMSO median 0, no signal -100, concentration not given here]
CC(=O)N1C[C@@H]2C(c3ccc(Br)cc3)[C@H](C1)N2C (stereo not given in full) | -0.325% [stronger effect = lower value, DMSO median 0, no signal -100] (inactive) and 1.25% [stronger effect = lower value, DMSO median 0, no signal -100] (inactive) | 4.6% [measured here: OD600 growth, DMSO median 0, no signal -100] and 7.11% [measured here: OD600 growth, DMSO median 0, no signal -100] | -3.94% [measured here: RFP humanized mutant strains, DMSO median 0, no signal -100, concentration not given here] and 0.471% [measured here: RFP humanized mutant strains, DMSO median 0, no signal -100, concentration not given here]
O=C(CN1CCCC1=O)NCCc1ccccc1 | 13.1% (inactive) | 9.85% | 2.04%
CN(C)CC1Oc2ccccc2OC1(O)c1ccccc1 (stereo not given) | -40.9% (active) | -11.5% | -12.2%
C/C(=N/O)c1ccc2ccc3ccccc3c2c1 | -48% (active) | -16.4% | -10.4%
Clc1ccc([C@@H]2CC3CCC2N3)cn1 (stereo not given in full) | 0.922% [stronger effect = lower value, DMSO median 0, no signal -100] (inactive) | -1.31% [measured here: OD600 growth, DMSO median 0, no signal -100] | -1.9% [measured here: RFP humanized mutant strains, DMSO median 0, no signal -100, concentration not given here]
COC(=O)[C@@H]1[C@@H](CO)[C@@H]2Cn3c(ccc(C4=CCCCC4)c3=O)[C@H]1N2CC1CC1 | -0.199% (inactive) | -2.21% | -0.887%
COc1ccccc1CN1[C@@H](CO)[C@@H](c2ccccc2)C12CN(C(=O)Cc1ccccc1)C2 | -13.7% [stronger effect = lower value, DMSO median 0, no signal -100] (inactive) | -27.1% [measured here: OD600 growth, DMSO median 0, no signal -100] | -0.899% [measured here: RFP humanized mutant strains, DMSO median 0, no signal -100, concentration not given here]
CC12CCC3C(CCC4CC(=O)CCC43C)C1CC(=NO)C2=O (stereo not given) | -22% (active) | -9.98% | 4.28%
C[C@]12CCC3C(CC[C@H]4[C@H](O)[C@H](O)CC[C@]34C)C1CCC2=O (stereo not given in full) | -22.2% (inactive) | -18.8% | 3.96%
COC(=O)[C@@H]1[C@@H](CO)[C@@H]2Cn3c(ccc(-c4cccc(C(=O)N(C)C)c4)c3=O)[C@H]1N2C(=O)NC(C)C | 1.25% (inactive) | 8.61% | -0.784%
O=C(Cc1ccncc1)N1CCCCN2[C@H](CO)[C@@H](c3ccc(C#CC4(O)CCCC4)cc3)[C@H]2C1 | 5.65% (inactive) | 9.16% | 1.41%
O=C1CC(=O)N(Cc2ccccc2)C(=O)N1CCCCCCN1C(=O)CC(=O)N(Cc2ccccc2)C1=O | -23.4% (active) | 8% | -3.78%
C/C=C/c1ccc(C2[C@@H]3CN(S(C)(=O)=O)C[C@H]2N3)cc1 (stereo not given in full) | 0.848% [stronger effect = lower value, DMSO median 0, no signal -100] (inactive) | 10.1% [measured here: OD600 growth, DMSO median 0, no signal -100] | 0.743% [measured here: RFP humanized mutant strains, DMSO median 0, no signal -100, concentration not given here]
CCOc1ccc(-c2cc(C)[n+](CCN(CC)CC)c(-c3ccc(OCC)cc3)c2)cc1 | -47.8% (active) | -15.2% | -13.2%
CCC(C)NC1(c2ccccc2)CCCCC1 (stereo not given) | 11.4% (inactive) | 7.39% | 4.1%
COC(=O)[C@@H]1[C@@H](CO)[C@@H]2Cn3c(ccc(-c4ccc(F)cc4)c3=O)[C@H]1N2C(C)=O | -1.54% (inactive) | -1.06% | -2.02%
COc1cccc(-c2ccc3n(c2=O)C[C@@H]2[C@@H](CO)[C@H](C(=O)O)[C@H]3N2C(=O)c2cnccn2)c1 | 0.18% (inactive) | 2.71% | -2.44%
C=CCN1[C@@H]2CN(S(C)(=O)=O)C[C@H]1C2c1ccc(Br)cc1 (stereo not given in full) | 0.44% [stronger effect = lower value, DMSO median 0, no signal -100] (inactive) | -2.24% [measured here: OD600 growth, DMSO median 0, no signal -100] | 0.309% [measured here: RFP humanized mutant strains, DMSO median 0, no signal -100, concentration not given here]
Cc1ncoc1C(=O)NCC1=C(c2cccc3ccccc23)C[C@@H]2CC[C@H]1N2Cc1ccco1 | 5.41% (inactive) | -0.665% | -7.54%
O=C(Cc1ccccc1)N1CCCCN2[C@H](C1)[C@H](c1ccc(C#CC3(O)CCCC3)cc1)[C@@H]2CO | -0.103% (inactive) | -5.65% | -2.06%
C[C@]12CCC3C(CC[C@H]4C[C@@H](O)CC[C@]34C)C1C[C@@H](O)[C@H]2O (stereo not given in full) | -1.03% (inactive) | 2.49% | 0.13%
FC(F)(F)CN1CC2NC(C1)C2c1ccc(Br)cc1 (stereo not given) | -1.54% [stronger effect = lower value, DMSO median 0, no signal -100] (inactive) | -0.568% [measured here: OD600 growth, DMSO median 0, no signal -100] | -0.0575% [measured here: RFP humanized mutant strains, DMSO median 0, no signal -100, concentration not given here]
FC(F)(F)CN1CC2C(c3ccc(Br)cc3)C(C1)N2CC1CC1 (stereo not given) | -5.85% [stronger effect = lower value, DMSO median 0, no signal -100] (inactive) | -3.54% [measured here: OD600 growth, DMSO median 0, no signal -100] | -0.25% [measured here: RFP humanized mutant strains, DMSO median 0, no signal -100, concentration not given here]
O=C(O)[C@H]1[C@H](CO)[C@H]2Cn3c(cccc3=O)[C@@H]1N2C(=O)c1ccccc1 | 2.42% (inactive) | 7.83% | -1.92%
CS(=O)(=O)N1CCC2CCNC2C1 (stereo not given) | -44.3% [stronger effect = lower value, DMSO median 0, no signal -100] (inactive) | -74.4% [measured here: OD600 growth, DMSO median 0, no signal -100] | -13% [measured here: RFP humanized mutant strains, DMSO median 0, no signal -100, concentration not given here]
O=[N+]([O-])c1cnc2ccc3ccccc3c2c1 | -67.7% (inactive) | -75.7% | -31.1%
